Screening results (PubChem BioAssay)
Sampled rows, rich in hits. Any-hit rate of the full collection: about 0.33%.
FXIa single inh – inhibitors of human coagulation factor XIa | inhibition, % at 10 µM | AID 687 | P03951 | 0.3% of 33,000 active | purified human FXIa, fluorogenic AMC substrate cleavage;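 active = inhibition above 40% in the primary screen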;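 note: 0% = enzyme without compound and 100% = blank wells lacking enzyme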
FXIIa inh – inhibitors of human coagulation factor XIIa | inhibition, % at 10 µM | AID 701 | purified human FXIIa, AMC substrate fluorescence, 2 h | 0.2% of 33,000 active; in the data active = inhibition above about 30%;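 note: 0% = enzyme with vehicle only and 100% = no enzyme blank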
The depositor's hits bear a star.

SMILES | FXIa single inh | FXIIa inh
O=C(Nc1ccc(F)cc1)N1CC2CC(C1)c1cccc(=O)n1C2 (stereo not drawn) | -8.9 | -9.5
O=c1cccc2n1CC1CC2CN(S(=O)(=O)c2ccccc2)C1 (stereo not drawn) | 41.7* | 3.1
CCOC(=O)C(C)(CC)NC(=O)CSP(=S)(OCC)OCC (stereo not drawn) | -0.5 | 6.4
